Experimental data: PubChem BioAssay (NCATS)
Activity calls are given as the source filed them. Calls come from the whole dose curve.

Details: Ebola virus entry cell assay, ratio channel

| Structure (SMILES) | AC50 | outcome |
| --- | --- | --- |
| O=C1c2c(O)ccc(O)c2C(=O)c2c(NCCNCCO)ccc(NCCNCCO)c21 | 5.01 µM (active) |  |
| Nc1nc2c(ncn2COC(CO)CO)c(=O)[nH]1 |  | inactive |
| COc1ccc([C@@H]2Sc3ccccc3N(CCN(C)C)C(=O)[C@@H]2OC(C)=O)cc1 |  | inactive |
| CCc1nc(N)nc(N)c1-c1ccc(Cl)cc1 |  | inactive |
| CN(C)CC[C@@H](c1ccc(Br)cc1)c1ccccn1 |  | inactive |
| CCN(CC)CCCC(C)Nc1ccnc2cc(Cl)ccc12 (stereo unspecified) | 2.82 µM (active) |  |
| CC[C@@H]([C@H](C)O)n1ncn(-c2ccc(N3CCN(c4ccc(OC[C@@H]5CO[C@@](Cn6cncn6)(c6ccc(F)cc6F)C5)cc4)CC3)cc2)c1=O | 8.91 µM (active) |  |
| O=C(NCCN1CCOCC1)c1ccc(Cl)cc1 |  | inactive |
| CNCC[C@H](Oc1cccc2ccccc12)c1cccs1 | 10 µM (active) |  |
| CCOc1ccc2ccccc2c1C(=O)N[C@@H]1C(=O)N2[C@@H]1SC(C)(C)[C@@H]2C(=O)O |  | inactive |
| CC(=O)Oc1cc2c(s1)CCN(C(C(=O)C1CC1)c1ccccc1F)C2 (stereo unspecified) |  | inactive |
| CC(C)(O)c1ccccc1CC[C@@H](SCC1(CC(=O)O)CC1)c1cccc(/C=C/c2ccc3ccc(Cl)cc3n2)c1 |  | inactive |
| Cc1onc(-c2ccccc2Cl)c1C(=O)N[C@@H]1C(=O)N2[C@@H]1SC(C)(C)[C@@H]2C(=O)O |  | inactive |
| COc1ccccc1Oc1c(NS(=O)(=O)c2ccc(C(C)(C)C)cc2)nc(-c2ncccn2)nc1OCCO |  | inactive |
| Cc1cc(C)cc(OCC2CNC(=O)O2)c1 (stereo unspecified) |  | inactive |
| CN(C)CCCN1c2ccccc2CCc2ccc(Cl)cc21 | 6.31 µM (active) |  |
